# According to the supplement of paper PMC11417369:
# ± gives the standard deviation of the averaged measurements. In all, about 25,000 sequences were measured (“ln(normalized median fluorescence intensity)”: median about 7.9, highest 2% from about 11 on). The sample as a whole holds a higher share of the highest values than the screen did.
# Tested on: PfAP2-I AP2 domain 3 (GST-tagged)
# Assay: gcPBM binding intensity (ln(normalized median fluorescence intensity)); higher = stronger DNA binding
# Method in brief: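 Binding intensity is the highest Masliner-normalised natural-log median intensity over replicate spots in either probe orientation. To obtain it, GST-tagged P. falciparum DNA-binding domains made in E. coli were incubated for 1 h on an Agilent 4 × 180k array of primer-extended double-stranded 36-bp intergenic genomic probes plus negative controls. Detection used Alexa488 anti-GST antibody with scanning at 488 nm.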
row,Sequence,gcPBM binding intensity (ln)
1,TTTTTTTTTTTTTTGTGTACATATAATGCACATTAT [XGTACX_site6505],11.1 ± 0.93
2,AACAACAACTAATATGCACACATTTAAAAACAAAAT [CACACA_site2440],9.42 ± 0.26
3,AATAAATTAGAAGGATGTACTTTGTTTAATATAGAG [XGTACX_site1943],7.83 ± 0.37
4,TTTAAATATAATTGGAGTACTTATAATATATATATA [XGTACX_site7247],8.97 ± 0.12
5,TCTATGAATTAATATGCATGTAACGTATTTATACTT [TGCATGCA_site669],7.67 ± 0.83
6,AAATATTATAAAAAGGTGCATTTTTATTATATGAGT,10.5 ± 0.35
7,GTTGAAAAAAAAAATGCACACGCATACATATAATAT [CACACA_site8117],8.71 ± 0.29
8,ATTATATACAAATAAAGTACATAAACAAATTCAGAA [XGTACX_site1187],7.77 ± 0.47
9,TATGCAATAAAATATACACACAATATACTTATATAT [CACACA_site7691],7.87 ± 0.4
10,ATGGATTATTTTTAAACATGCAGTAGTGATGAAAAA [TGCATGCA_site346],8.36 ± 0.53
11,ATTATTCATTTATGTAGTACATTTTAATACATTTAA [XGTACX_site3599],7.75 ± 0.6
12,ATTTATATATATATAGGTACACATATTTATATATAA [XGTACX_site8487],7.58 ± 0.41
13,AAAAAAAAAAGACACACACACACATACACATACATA [CACACA_site7362],7.96 ± 0.29
14,TATATATGTGTATAGAGTACACGTTTTTTTTAATAT [XGTACX_site3128],7.71 ± 0.38
15,AAATTAAAATATAATACACACATAAAAAAAAAATCA [CACACA_site5918],7.68 ± 0.61
16,TTAAACTTGTTTTGGATGCACTATATAATTCATTTT [GTGCAC_site9549],9.45 ± 0.15
17,AAATAATTATTTATCACACATATGTATTTATATATA [CACACA_site4589],7.66 ± 0.43
18,TTGTTCTATATATATGCATGCACGTATGTTAAATTA [TGCATGCA_site659],11.3 ± 0.23
19,TTTTTAATATATTAGGTGCACAATAATACACTTTAT,11.51 ± 0.064
20,ATGTTATAAGATTTATGTACACACATATACACACCT [XGTACX_site1316],8.35 ± 0.21
21,TAATCATAAAAAAATACACACATATAAAATATAGAT [CACACA_site7020],7.51 ± 0.63
22,TTTTATGTTCTTAATGCACACTTATAAGTATCTTAT [CACACA_site4895],11.4 ± 0.72
23,TGCATTATTTACAAGGTGCGTTACAAATGTGTAACA [GTGCAC_site9442],11.3 ± 0.88
24,AAAAATAAACAATATATAGTTATATATATATATATA [TGCATGCA_negctrl_site82],9.29 ± 0.69

row,Sequence,gcPBM binding intensity (ln)
1,ATTTAATTTTCATGATGTACTATAGTTTAATGCACA [XGTACX_site1624],11.6 ± 1.1
2,ATTTTTTCTAATGGGTGTACTGAAACGTATTTTATT [XGTACX_site6573],8.16 ± 0.58
3,AATGTCCTTATTTGCACACACACATATAAGAAATTT [CACACA_site3186],9.91 ± 0.23
4,TAAATCATTTATTAAGTGCAATATTCTTTTTGAGAT,10.3 ± 0.28
5,CATATAAGAATCTTCTGTACTTATAAGAAAAGACAT [XGTACX_site8135],7.89 ± 0.48
6,TTAAAAAAATATAATACACACCAAAAATATGCACAT [CACACA_site5209],9.6 ± 0.43
7,TATTTCTGATTATTTTGTACACATTATATATAATGC [XGTACX_site6990],8.04 ± 0.29
8,GAAAATATAAAAAAAAGTACATTTTCTCTAAATATA [XGTACX_site2441],7.57 ± 0.35
9,TTATAATATGGATACACACACATATATAAATATATA [CACACA_site5314],7.68 ± 0.38
10,GTTTATGTATTATTATGTACGTATCATAATATATAT [XGTACX_site2385],8.28 ± 0.38
11,AAAAATGTATGTATGGTGCAGTATTCATATCATTTT [GTGCAC_site9458],10.93 ± 0.057
12,TGTGTGTGTTCATGGGTGCTTTAATACTATTATAGG [GTGCAC_site9465],11 ± 0.61
13,TGTCATGATACATACACACACATACACATACACATA [CACACA_site2135],8.05 ± 0.42
14,TCGTTATCCATCTTCACACATATATATAGTAATATA [CACACA_site5492],8.27 ± 0.49
15,TTATATTATTCGTGTGTGCACGATATTTCATAATTG [GTGCAC_site9767],10.1 ± 0.2
16,GCATATATGGATATATAGGTATATATAAATGCAATA [GTGCAC_negctrl_site24],7.82 ± 0.71
17,TTTTTTATTGTGATACGTATATTATTTTATGATAAA [CACACA_negctrl_site1591],8.04 ± 0.6
18,TTTATTTTCCAAAGGGTGCACATAGTTAAAACGATA [GTGCAC_site9855],11.1 ± 0.29
19,AAATCGTAATATATTTGTACTTATTTGAAAAATCCA [XGTACX_site8141],7.76 ± 0.33
20,TTATTTTTCTTTATTGGTACACACGAAAAAAAAATT [XGTACX_site6482],8.03 ± 0.3
21,AAGATATCTAAGGAAATTAAACTACCAAAATATATA [TGCATGCA_negctrl_site338],7.39 ± 0.59
22,TTTTTTAAAAGATAATATTTTATTAATGTATTCTCA [GTGCAC_negctrl_site598],7.2 ± 0.55
23,AAATATAAAGTGCACACACACAAAAAAAGAAAAAAA [CACACA_site6452],10.2 ± 0.36
